Assay outcomes as filed in PubChem.
Only some compounds are listed: those with a hit (about 5.3% of all), similar ones and a draw of the others.
HCV inh – inhibitors of hepatitis C virus infection | Potency, µM (highest dose often 41.8 µM), without a hit: at the highest dose activity change, negative = inhibition, hits mostly inhibitors | Huh7.5.1 HCVcc-Cre infection, luciferase reporter, 44 h | hit rate 3.4% among 340,000 | AID 651820; active means well fitted inhibition curve with a large enough effect; inconclusive means small, poorly fitted or top-dose-only effect, or another doubt; inactive means no such curve, though single readings can be large or run the other way
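1,000 cells/well; 4 h culture; + compound; + HCVcc-Cre (~0.5 moi); 44 h; luciferase substrate, RT 15 min; read 15 sec.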
Marburg entry inh – inhibitors of Marburg virus binding or cell entry. Potency, µM (titrated, usually from 37.8 µM), for inactives: at the highest dose activity change, negative = inhibition, hits mostly inhibitors. AID 540276. hit rate 1.8% among 300,000. Marburg virus pseudotyped entry inhibition, cell reporter; calls by dose curve; tested in HEK293 cells
FMDV antiviral – blocks foot and mouth disease virus | AID 1159524 | FMDV antiviral cell-based qHTS | Potency, µM (series often up to 57.9 µM), for the others: top-dose activity change, negative = inhibition, most hits filed as inhibitors | hit rate 1.2% among 410,000; calls by dose curve; tested in HEK293T cells; further: read-out not given here; nearly all actives have a fitted effect of over 45% in size
Lassa entry inh – blocks Lassa virus binding to or entry into cells; Lassa virus pseudotype entry inhibition, cell reporter; Potency, µM (highest dose often 37.9 µM), inactives show at the top dose activity change, negative = inhibition, actives largely listed as inhibitors; hit rate 1.2% among 300,000; calls by dose curve; tested in HEK293 cells; further: nearly all actives have a fitted effect of over 50% in size
Vaccinia mCherry – inhibitors of vaccinia virus infection (mCherry reporter signal). Potency, µM (highest dose often 36.5 µM), for the others: at the top dose activity change, negative = inhibition, most hits filed as inhibitors. hit rate 0.63% among 310,000. Vaccinia virus mCherry reporter infection, fluorescence; calls by dose curve; tested in A549 cells; further: nearly all actives have a fitted effect of over 35% in size
VACV Venus inh – inhibitors of vaccinia virus (Venus reporter); Potency, µM (series often up to 36.5 µM), for the others: at the highest dose activity change, negative = inhibition, hits mostly inhibitors; hit rate 0.46% among 330,000; Vaccinia virus Venus reporter expression, fluorescence; calls by dose curve; tested in A549 cells; further: nearly all actives have a fitted effect of over 30% in size
* hit, by the source's call; ! = a repeat was not active; [ ] = remark or other dose. On the % scale 0 is the no-effect control and ±100 the full control effect; potency means the concentration at half of the fitted maximal effect.

`COc1ccc(/C=C/C(=O)NC(=S)NNC(=O)c2ccco2)cc1OC` gave HCV inh -24% and FMDV antiviral -14%.
`COc1ccc(S(=O)(=O)N2CCN(c3nc(-c4cccs4)nc4ccccc34)CC2)cc1OC` gave Vaccinia mCherry -8% and VACV Venus inh -12%.
O=C(Nc1ccc(Cl)c(C(F)(F)F)c1)C1CCN(S(=O)(=O)c2cccc3nonc23)CC1 was read as Marburg entry inh inconclusive, FMDV antiviral 32µM*, Lassa entry inh inconclusive, Vaccinia mCherry -14% and VACV Venus inh -12%.
CC(C)(C)c1ccc(OCCCCCCN2CCNCC2)cc1 was read as HCV inh 7.9µM*, Marburg entry inh inconclusive, FMDV antiviral -13%, Lassa entry inh -23%, Vaccinia mCherry -16%[7.34 µM] and VACV Venus inh -5%[7.34 µM].
Screening Oc1ccc(Nc2nc(NCC3CCCO3)c3ccccc3n2)cc1 (stereo not given) returned HCV inh -22%, Marburg entry inh inconclusive, FMDV antiviral -14% and Lassa entry inh inconclusive.
`CCN(CC)C(=O)[C@H]1CC(CC(=O)NCCN2CCOCC2)C(=O)N2CCc3c([nH]c4ccc(OC)cc34)[C@]12C` (stereo not given in full) gave HCV inh 4%, Marburg entry inh 0%, FMDV antiviral -18%, Vaccinia mCherry inactive and VACV Venus inh -12%.
Screening COc1ccc2oc3cc(C)[n+]([O-])c(-c4ccc(C)cc4)c3c2c1 returned HCV inh inconclusive, Marburg entry inh inconclusive, FMDV antiviral 25µM*, Lassa entry inh inconclusive, Vaccinia mCherry -11% and VACV Venus inh -21%.
`CSc1nnc(CCNC(=O)c2ccccc2C(F)(F)F)n1-c1ccc(F)cc1` gave FMDV antiviral -15%, Vaccinia mCherry -5% and VACV Venus inh 8%.
Screening CC(C)C(=O)NC(c1cccs1)c1cc([N+](=O)[O-])c2cccnc2c1O (stereo not given) returned HCV inh inconclusive, Marburg entry inh inconclusive, FMDV antiviral -25%, Lassa entry inh -7%, Vaccinia mCherry 11µM* and VACV Venus inh inconclusive.
COc1ccc(CNc2nc(S(=O)(=O)c3ccccc3)c(Cl)s2)cc1OC was read as HCV inh inconclusive, Marburg entry inh inconclusive, FMDV antiviral 14µM*, Lassa entry inh inconclusive, Vaccinia mCherry inconclusive and VACV Venus inh -29%.
`O=C(CSc1n[nH]c(-c2ccncc2)n1)Nc1ccc(F)cc1` gave HCV inh 13%, Marburg entry inh -6%, FMDV antiviral -8%, Lassa entry inh 9%, Vaccinia mCherry -5% and VACV Venus inh -2%.
`O=C(CNc1cccc(S(=O)(=O)N2CCCC2)c1)Nc1cccc(Br)c1` gave HCV inh inconclusive, Marburg entry inh inconclusive, FMDV antiviral inconclusive, Lassa entry inh inconclusive, Vaccinia mCherry -24% and VACV Venus inh inconclusive.
`Cc1cn([C@H]2C[C@H](O)[C@@H](CCC(=O)NCc3ccccc3)O2)c(=O)[nH]c1=O` gave HCV inh 3.5µM*, FMDV antiviral -14%, Vaccinia mCherry active and VACV Venus inh inconclusive.
Screening COc1ccc(Cc2noc(CN3CCN(c4ccc(Cl)cn4)CC3)n2)cc1OC returned HCV inh inconclusive, Marburg entry inh inconclusive, FMDV antiviral 13µM*, Lassa entry inh inconclusive, Vaccinia mCherry -16% and VACV Venus inh inconclusive.
O=C1NN(c2ccccc2)C(=O)/C1=C\c1cccn1-c1ccc(Cl)c([N+](=O)[O-])c1 was read as HCV inh 1%, Marburg entry inh 11µM*, FMDV antiviral inconclusive, Lassa entry inh inconclusive, Vaccinia mCherry inactive and VACV Venus inh -3%.
For CC1CCc2sc3ncnc(N4CCN(C)CC4)c3c2C1 (stereo not given) the results were HCV inh -15%, Marburg entry inh inconclusive, FMDV antiviral -12%, Lassa entry inh -19%, Vaccinia mCherry inactive and VACV Venus inh -5%.
`CCOC(=O)C1(CCOc2ccccc2)CCN(Cc2cccc(O)c2)CC1` gave HCV inh -18%, Marburg entry inh inconclusive, FMDV antiviral -24%, Lassa entry inh 1%[46.1 µM], Vaccinia mCherry -10% and VACV Venus inh -17%.
For Cc1cc(OCCn2cc(C(=O)c3ccco3)c3ccccc32)ccc1Cl the results were Marburg entry inh inconclusive, FMDV antiviral -16%, Lassa entry inh -23%[46.1 µM], Vaccinia mCherry 3% and VACV Venus inh -8%.
Screening O=C1NC(Cc2ccccc2)c2nc3cc(Cl)ccc3c(=O)n2-c2ccccc21 (stereo not given) returned HCV inh 3.5µM*.
`C[C@@H]1CN([C@H](C)CO)C(=O)CCCn2nncc2CO[C@H]1CN(C)S(=O)(=O)c1cccc(C#N)c1` gave FMDV antiviral -5%, Vaccinia mCherry inconclusive and VACV Venus inh 5µM*.
Screening CCC1C(=O)NCCN1Cc1ccc2c(c1)CN(Cc1cc(OC)ccc1OC)CCO2 (stereo not given) returned FMDV antiviral -14%, Vaccinia mCherry 0% and VACV Venus inh 19%.
Screening O=C(COC(=O)c1nc(Cl)ccc1Cl)Nc1cccc(S(=O)(=O)N2CCOCC2)c1 returned HCV inh 11% and FMDV antiviral -19%.
`Cc1ccc(NC(=O)c2ccc(CNS(=O)(=O)c3ccc4c(c3)C(C)(C)C(=O)N4C)cc2)cc1F` gave FMDV antiviral 25µM*, Lassa entry inh -13%[46.1 µM], Vaccinia mCherry inconclusive and VACV Venus inh -23%.
Cc1ccc(-c2nn(CC(=O)NCc3cc(-c4nn(C)c(=O)c5ccccc45)ccc3C)c(=O)c3ccccc23)cc1 was read as HCV inh inconclusive, Marburg entry inh 3.2µM*!, FMDV antiviral 16µM*, Lassa entry inh inconclusive, Vaccinia mCherry inconclusive and VACV Venus inh inconclusive.
CCCN1CNc2c(c(=O)[nH]c(=S)n2CCc2cccc(C)c2)C1 was read as Vaccinia mCherry -9% and VACV Venus inh -11%.
For COC1=C(Nc2ccc(C)cc2)C(=O)c2ccccc2C1=O the results were HCV inh inconclusive, Marburg entry inh inconclusive, FMDV antiviral -15%, Lassa entry inh inconclusive, Vaccinia mCherry inconclusive and VACV Venus inh inconclusive.
Cc1cc(C)n(-c2ccc(C(=O)N3CCc4c(cnc(C)c4CNC(=O)c4ccccc4F)C3)cc2)n1 was read as FMDV antiviral -11%, Vaccinia mCherry -14% and VACV Venus inh -6%.
`CN(C)c1ccc(C=C2C(=O)NC(=S)NC2=O)cc1` gave HCV inh inconclusive, Marburg entry inh inconclusive, FMDV antiviral 28µM*, Lassa entry inh inconclusive, Vaccinia mCherry -18% and VACV Venus inh -9%.
For Cc1ccc(C(=O)O/N=C(\N)c2ccccn2)cc1C the results were HCV inh 23%, Marburg entry inh 0.71µM*, FMDV antiviral -98%, Lassa entry inh inconclusive, Vaccinia mCherry 1% and VACV Venus inh -6%.
COC(=O)c1ccc(OCC2c3cc(OC)c(OC)cc3CCN2C(=O)c2ccco2)cc1 (stereo not given) was read as HCV inh inconclusive, Marburg entry inh inconclusive, FMDV antiviral inconclusive and Lassa entry inh 4.1µM*.
